About 2,000 (0.91%) of roughly 220,000 compounds were called active. Another 2% or so got no clear call; they are omitted. Rule as the data show it: inconclusive = inhibition above about 80% without an active follow-up result; inactive = below that; test concentration not stated here. Not all results are given here. Entries with a potency or affinity are not part of this list.
experiment: M. tuberculosis H37Rv growth inhibitors, H37Rv strain (AID 1626); details: active compounds read high, concentration not given here;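 also: bacteria incubated seven days before Alamar blue readout; 0% = bacteria only wells and 100% = bacteria with antibiotic wells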

SMILES	inhibition
COCCNC(=O)COC(=O)c1ccc(OCC(=O)Nc2ccccc2OC)c(OC)c1	2.52% (inactive)
CCC1(C)CC(C(N)=S)CCO1 (stereo not given)	7.13% (inactive)
CCOC(=O)c1ccc(CSc2nnc(C)n2N)o1	1.16% (inactive)
NC(=O)C[C@H]1NC(=O)[C@H](CCC(=O)O)NC(=O)c2cc([N+](=O)[O-])cc(I)c2NCCC[C@@H](C(N)=O)NC1=O	3.24% (inactive)
COc1ccc(Nc2ccnc3ccccc23)cc1	9.05% (inactive)
c1ccc2cc3c(NCCN4CCOCC4)ccnc3cc2c1	3.77% (inactive)
Oc1ccc(Nc2ccnc3cc(Cl)ccc23)cc1	-0.59% (inactive)
c1ccc(CCNc2ncnc3ccccc23)cc1	-6.97% (inactive)
Cc1c(C(=O)NCc2ccccc2Cl)oc2c1C(=O)CCC2	-3.25% (inactive)
CCCCn1nc2cc(C(=O)NCc3cc(C(F)(F)F)cc(C(F)(F)F)c3)ccc2c1OC	-4.51% (inactive)
O=C(NC1CCCCC1)c1ccc(Cn2cc(Cl)cn2)cc1	0.85% (inactive)
CC(=O)Nc1ccc(NC(=O)c2ccc(Cl)nc2)cc1	3.97% (inactive)
CCCSc1ccc(C(=O)Nc2ccc(F)cc2F)cn1	72.4% (inactive)
N=C1/C(=C/c2cccn2-c2ccc([N+](=O)[O-])cc2)C(=O)N=C2SC=CN12	-5.89% (inactive)
N=C1/C(=C/c2cccn2-c2cccc([N+](=O)[O-])c2)C(=O)N=C2SC=CN12	-11.3% (inactive)
Cc1ccc2cc(CN(CC3CCCO3)C(=O)C(C)C)c(=O)[nH]c2c1 (stereo not given)	-3.77% (inactive)
CCCCCCCCCCCCCCCC[n+]1cccc(C(=O)N(CC)CC)c1	5.29% (inactive)
C=C(C)Cn1c(=O)c(NC(=O)c2ccccc2)c2n(c1=S)CCC2	-3.38% (inactive)
O=C(NCCCN1CCOCC1)c1cccnc1SCc1ccccc1Cl	-2.04% (inactive)
CCN(CC)CCN(Cc1cc2ccc(C)c(C)c2[nH]c1=O)C(=S)NCc1ccco1	-6.4% (inactive)

SMILES	inhibition
O=[N+]([O-])c1ccc(COc2ccc(-c3[nH]ncc3-c3ccccc3)c(O)c2)cc1	11.9% (inactive)
COc1ccc(-c2cn[nH]c2-c2ccc(OCc3ccc([N+](=O)[O-])cc3)cc2O)cc1	9.69% (inactive)
Cc1ccc(SCc2ccc(C(=O)N3CCCCC3)cc2)cc1	4.74% (inactive)
COC(=O)CCCCC1SCC(NC(=O)c2ccccc2)C1OC(C)=O (stereo not given)	-1.97% (inactive)
COC(=O)/C(=C\Nc1ccc(OC)cc1)NC(=O)c1ccc(Cl)cc1Cl	46.4% (inactive)
CCN(CC)CCOC(=O)c1ccc(NC(=O)/C=C/c2cccs2)cc1	-0.83% (inactive)
O=C(/C=C/c1cccs1)Nc1ccncc1	-3.31% (inactive)
NS(=O)(=O)c1ccc(NC(=O)/C=C/c2cccs2)cc1	-2.49% (inactive)
CCCOC(=O)c1ccc(NS(=O)(=O)c2cccs2)cc1	8.32% (inactive)
CC(=O)Nc1ccc(N(C(=O)c2ccco2)C(C(=O)NC2CCCC2)c2cccs2)cc1 (stereo not given)	-12.6% (inactive)
O=C(O)c1cc([N+](=O)[O-])ccc1Nc1ccccc1	0.55% (inactive)
CCOC(=O)C1=C(C)N(Cc2ccccc2)C(=O)NC1c1ccccc1OS(=O)(=O)c1ccccc1[N+](=O)[O-] (stereo not given)	1.38% (inactive)
CCNC(=O)CN(C1CCCCC1)S(C)(=O)=O	-1.63% (inactive)
Cc1cc(N2CCN(C(=O)c3ccco3)CC2)n2ncnc2n1	0.62% (inactive)
O=C(Nc1ccc(Cl)c(Cl)c1)Oc1ccc(NC(=O)c2ccco2)cc1	61.8% (inactive)
CCc1ccc(C(C)NC(=O)Cc2ccc(F)cc2)cc1 (stereo not given)	9.96% (inactive)
COCCCn1c(-c2ccccc2)nc2ccccc2c1=O	5.89% (inactive)
CCOC(=O)Cn1c(-c2ccccc2)nc2ccccc2c1=O	45.8% (inactive)
CCCNS(=O)(=O)c1ccc(OCC(=O)Nc2ccc3c(c2)OCO3)cc1	-3.44% (inactive)
CCCN(CC1CC1)C(=S)Nc1ccc(C(C)=O)cc1	-2.45% (inactive)

SMILES	inhibition
COc1cc(-c2nn3c(C4CCCCC4)nnc3s2)cc(OC)c1OC	28.5% (inactive)
COc1ccc(-c2nn3c(C4CCCCC4)nnc3s2)cc1OC	4.71% (inactive)
Cc1nnc(Sc2cc(C(=O)NCCCOC(C)C)c3ccccc3n2)s1	4.65% (inactive)
CCN1C(=O)C2(C(C#N)=C(N)Oc3n[nH]c(COC)c32)c2ccccc21 (stereo not given)	-1.31% (inactive)
Cc1cccc2cc(CNCc3ccccc3)c(Cl)nc12	-2.86% (inactive)
Cc1ccc(CNCc2ccccc2Cl)cc1	6.89% (inactive)
Cc1cc(C)c(NC(=O)CSc2nc3ccc(NC(=O)CSc4nnnn4Cc4ccccc4)cc3s2)c(C)c1	8.59% (inactive)
O=C(CCN1CCN(Cc2ccccc2)CC1)Nc1cccc(Cl)c1	-5.85% (inactive)
Cc1ccc2c(CN3CCN(Cc4ccc5c(c4)OCO5)CC3)cc(=O)oc2c1C	-3.12% (inactive)
Cc1cc(C)c2c(CN3CCN(Cc4ccc5c(c4)OCO5)CC3)cc(=O)oc2c1	23.5% (inactive)
CCOc1ccccc1NC(=O)CN1C(=O)CSC(C)C1=O (stereo not given)	2.75% (inactive)
CNC(=S)N1N=C(c2ccc(C)cc2)CC1c1ccc(OC)cc1 (stereo not given)	3.11% (inactive)
COC(=O)c1cn(C(=O)/C=C/c2ccc(OC)c(OC)c2)c2ccccc12	4.86% (inactive)
c1ccc(Cn2c(CNc3nc4ccccc4n3CCN3CCCCC3)nc3ccccc32)cc1	16.8% (inactive)
CCOC(=O)c1ccc(NC(=S)NNC(=O)C2(C)CC2(Cl)Cl)cc1 (stereo not given)	1.27% (inactive)
O=C1/C(=C/c2ccco2)SC(=S)N1c1cccnc1	-3.57% (inactive)
N=C1S/C(=C\c2ccco2)C(=O)N1c1ccc2c(c1)OCO2	3.8% (inactive)
O=C1OC(c2cccs2)=N/C1=C\c1ccc(-c2cccc(Cl)c2)o1	4.3% (inactive)
CN1C(=O)C(=Cc2ccc(-c3cccc(Cl)c3)o2)C(=O)N(C)C1=O	5.04% (inactive)
O=S(=O)(c1cnc(Cl)c(Br)c1)N1CCN(c2ncccn2)CC1	-10.8% (inactive)

From PubChem BioAssay AID1626 (SRMLSC, 2009)
